# Source: PubChem BioAssay (EPA / NIEHS)
# Records with an inconclusive call do not appear. Calls of active or inactive are those of the source. How the source made its calls, unless noted: active means hit-call score of the fitted dose curve at least 0.9, where 1 is the maximum; inactive means score below 0.9.
# Columns and labels:
# [1] = target: Oxysterols receptor LXR-beta (Homo sapiens) (UniProt P55055); assay: ATG_LXRb_TRANS: Attagene TRANS-FACTORIAL HepG2 Assay for human Liver X Receptor beta (LXRb) (AID 2282981; active means hit-call score of the fitted dose curve at least 0.9, where 1 is the maximum); conditions: HepG2 Attagene TRANS GAL4-LXRb reporter, mRNA
# In short: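 Multiplexed reporter assay, HepG2, 24 h dosing. Fluorescence of labelled RT-PCR products after capillary electrophoresis gives transcript level; positive fitting direction relative to DMSO.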
# [2] = target: Hepatocyte nuclear factor 4-alpha (Homo sapiens) (UniProt P41235); assay: ATG_HNF4a_TRANS: Attagene TRANS-FACTORIAL HepG2 Assay for human Hepatocyte Nuclear Factor 4 alpha (HNF4a) (AID 2282982; active means hit-call score of the fitted dose curve at least 0.9, where 1 is the maximum); conditions: HepG2 HNF4a transactivation reporter, mRNA readout
# In short: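 Endpoint reflects transcriptional activation of a GAL4-UAS reporter by an HNF4a-GAL4 chimera in transfected HepG2 cells, 24 h post-dosing. Fluorescence from RT-PCR products separated by capillary electrophoresis; DMSO baseline.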
# [3] = ATG_M_06_TRANS: Attagene TRANS-FACTORIAL HepG2 Assay for M06 Transcription Factor (Internal Marker) (AID 2282983; active means hit-call score of the fitted dose curve at least 0.9, where 1 is the maximum); conditions: HepG2 Attagene TRANS M06 internal marker reporter
# In short: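 Human liver HepG2 cells bearing transiently transfected chimeric NR-GAL4 reporter units were treated with chemicals for 24 h. Total RNA was reverse-transcribed, reporter sequences amplified and labelled, then quantified by capillary electrophoresis. Activity was fitted upward relative to DMSO.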
# [4] = ATG_M_32_TRANS: Attagene TRANS-FACTORIAL HepG2 Assay for M32 Transcription Factor (Internal Marker) (AID 2282984; active means hit-call score of the fitted dose curve at least 0.9, where 1 is the maximum;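 further: transcript level of a background control reporter unit measured by RT-PCR and capillary electrophoresis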); conditions: HepG2 Attagene TRANS M32 internal marker reporter
# In short: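 Internal-marker readout from a multiplexed transcription reporter panel. HepG2 cells were transfected with GAL4-UAS reporter units, treated 24 hours, and reporter transcript levels determined by fluorescence after RT-PCR and capillary separation.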
# [5] = target: Nuclear receptor subfamily 4 group A member 2 (Homo sapiens) (UniProt P43354); assay: ATG_NURR1_TRANS: Attagene TRANS-FACTORIAL HepG2 Assay for human Nuclear Receptor Related Protein 1 (NURR1) (AID 2282985; active means hit-call score of the fitted dose curve at least 0.9, where 1 is the maximum); conditions: HepG2 Attagene TRANS reporter, mRNA readout
# In short: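 Endpoint: reporter mRNA increase relative to DMSO. HepG2 cells transfected with reporter units, treated 24 h; RNA processed by RT-PCR, labelling, HpaI digestion and capillary electrophoresis.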
# [6] = target: Nuclear respiratory factor 1 (Homo sapiens) (UniProt Q16656); assay: ATG_NRF1_CIS: Attagene CIS-FACTORIAL HepG2 Assay for human Nuclear Respiratory Factor 1 (NRF1) Orphan Gene (AID 2282987); conditions: HepG2 NRF1 cis-element reporter, Attagene multiplex; actives raise or lower the signal
# In short: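 Cells (HepG2, transient MRTU transfection) are exposed to compound for 24 h, then RNA isolated and reporter mRNA amplified and fluorescently labelled. Fragments are separated by capillary electrophoresis; signal change is fitted bidirectionally relative to DMSO.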
# [7] = ATG_NFI_CIS: Attagene CIS-FACTORIAL HepG2 Assay for human Nuclear Factor I (NFI) (AID 2282989); conditions: HepG2 cis-regulatory reporter, NFI response element transcription; actives raise or lower the signal
# In short: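 Read-out: reporter mRNA via RT-PCR plus capillary electrophoresis with fluorescence detection. Transiently transfected HepG2 (endogenous TF activity on cis promoters), 24 h compound exposure; gain or loss of signal fitted against DMSO.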
# [8] = target: Myc proto-oncogene protein (Homo sapiens) (UniProt P01106); assay: ATG_Myc_CIS: Attagene CIS-FACTORIAL HepG2 Assay for human Myelocytomatosis (Myc) Proto-Oncogene Transcription Factor (AID 2282990); conditions: HepG2, Attagene cis-reporter transcription factor activity; actives raise or lower the signal
# In short: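 Fluorescence intensity of reporter-specific cDNA fragments, separated by capillary electrophoresis, gives the signal. Transfected HepG2 cells carrying cis-promoter reporter constructs are incubated with compound for 24 h; DMSO serves as baseline.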
# [9] = ATG_NF_kB_CIS: Attagene CIS-FACTORIAL HepG2 Assay for human Nuclear Factor Kappa B (NF-kB) (AID 2282991); conditions: HepG2 Attagene cis-factorial NF-kB reporter mRNA; actives raise or lower the signal
# In short: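 Measures mRNA induction of an NF-kB-responsive cis-element reporter in HepG2 cells transfected with multiple reporter units, sampled 24 h post-dosing; quantified by fluorescence after RT-PCR and capillary electrophoresis, fitted for activation or inhibition against DMSO.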
# [10] = target: Transcriptional activator Myb (Homo sapiens) (UniProt P10242); assay: ATG_Myb_CIS: Attagene CIS-FACTORIAL HepG2 Assay for human Myeloblastosis (Myb) Proto-Oncogene Transcription Factor (AID 2282986); conditions: HepG2 Attagene CIS-FACTORIAL Myb reporter transcription; actives raise or lower the signal
# In short: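 Transiently transfected HepG2 cells, treated 24 h. Reporter mRNA quantified by RT-PCR/capillary electrophoresis; bidirectional fit relative to DMSO.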
# Sequence of Transcriptional activator Myb (Homo sapiens) (P10242 whole entry, looked up): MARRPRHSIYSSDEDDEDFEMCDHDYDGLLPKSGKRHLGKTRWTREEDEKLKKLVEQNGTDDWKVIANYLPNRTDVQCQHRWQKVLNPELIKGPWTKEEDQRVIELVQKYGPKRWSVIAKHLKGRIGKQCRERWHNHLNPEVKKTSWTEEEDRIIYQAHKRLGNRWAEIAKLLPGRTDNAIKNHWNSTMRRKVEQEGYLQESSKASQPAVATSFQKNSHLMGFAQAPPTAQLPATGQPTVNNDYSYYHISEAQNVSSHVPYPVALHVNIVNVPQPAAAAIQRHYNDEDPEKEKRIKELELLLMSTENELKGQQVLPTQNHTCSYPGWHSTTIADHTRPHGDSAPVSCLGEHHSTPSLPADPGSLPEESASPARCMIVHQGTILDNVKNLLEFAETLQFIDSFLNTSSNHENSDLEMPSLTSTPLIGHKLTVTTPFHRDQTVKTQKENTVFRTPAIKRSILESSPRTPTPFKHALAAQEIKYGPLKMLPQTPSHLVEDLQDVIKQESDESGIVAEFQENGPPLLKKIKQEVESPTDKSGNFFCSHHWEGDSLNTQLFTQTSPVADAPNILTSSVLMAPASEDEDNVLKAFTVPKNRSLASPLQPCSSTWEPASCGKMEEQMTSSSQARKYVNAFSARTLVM
# Sequence of Oxysterols receptor LXR-beta (Homo sapiens) (P55055 whole entry, looked up, the tested form may be a part): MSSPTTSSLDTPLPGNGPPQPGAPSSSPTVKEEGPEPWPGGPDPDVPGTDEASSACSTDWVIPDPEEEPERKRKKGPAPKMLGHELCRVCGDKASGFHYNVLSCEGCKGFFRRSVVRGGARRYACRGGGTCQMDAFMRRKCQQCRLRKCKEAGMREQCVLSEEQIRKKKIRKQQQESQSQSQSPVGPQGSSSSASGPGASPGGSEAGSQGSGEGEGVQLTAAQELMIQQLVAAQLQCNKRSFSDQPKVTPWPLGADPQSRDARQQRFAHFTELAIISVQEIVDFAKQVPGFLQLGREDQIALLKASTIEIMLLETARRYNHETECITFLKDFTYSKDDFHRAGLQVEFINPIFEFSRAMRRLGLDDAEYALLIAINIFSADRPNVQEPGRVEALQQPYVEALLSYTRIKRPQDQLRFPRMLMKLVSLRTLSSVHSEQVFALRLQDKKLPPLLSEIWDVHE
# Sequence of Myc proto-oncogene protein (Homo sapiens) (P01106 whole entry, looked up, the tested form may be a part): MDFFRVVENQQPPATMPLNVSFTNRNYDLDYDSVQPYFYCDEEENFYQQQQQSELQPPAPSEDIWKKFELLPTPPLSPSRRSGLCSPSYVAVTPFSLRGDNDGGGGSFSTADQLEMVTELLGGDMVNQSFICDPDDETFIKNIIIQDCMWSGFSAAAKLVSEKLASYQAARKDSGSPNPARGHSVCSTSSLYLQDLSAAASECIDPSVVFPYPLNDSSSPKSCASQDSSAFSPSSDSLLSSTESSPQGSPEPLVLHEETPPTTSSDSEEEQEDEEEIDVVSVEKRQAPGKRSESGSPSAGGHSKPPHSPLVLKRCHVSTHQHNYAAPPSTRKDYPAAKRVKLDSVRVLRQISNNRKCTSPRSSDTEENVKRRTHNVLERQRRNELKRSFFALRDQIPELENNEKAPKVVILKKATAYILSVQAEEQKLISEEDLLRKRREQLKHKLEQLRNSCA
# Sequence of Nuclear receptor subfamily 4 group A member 2 (Homo sapiens) (P43354 whole entry, looked up): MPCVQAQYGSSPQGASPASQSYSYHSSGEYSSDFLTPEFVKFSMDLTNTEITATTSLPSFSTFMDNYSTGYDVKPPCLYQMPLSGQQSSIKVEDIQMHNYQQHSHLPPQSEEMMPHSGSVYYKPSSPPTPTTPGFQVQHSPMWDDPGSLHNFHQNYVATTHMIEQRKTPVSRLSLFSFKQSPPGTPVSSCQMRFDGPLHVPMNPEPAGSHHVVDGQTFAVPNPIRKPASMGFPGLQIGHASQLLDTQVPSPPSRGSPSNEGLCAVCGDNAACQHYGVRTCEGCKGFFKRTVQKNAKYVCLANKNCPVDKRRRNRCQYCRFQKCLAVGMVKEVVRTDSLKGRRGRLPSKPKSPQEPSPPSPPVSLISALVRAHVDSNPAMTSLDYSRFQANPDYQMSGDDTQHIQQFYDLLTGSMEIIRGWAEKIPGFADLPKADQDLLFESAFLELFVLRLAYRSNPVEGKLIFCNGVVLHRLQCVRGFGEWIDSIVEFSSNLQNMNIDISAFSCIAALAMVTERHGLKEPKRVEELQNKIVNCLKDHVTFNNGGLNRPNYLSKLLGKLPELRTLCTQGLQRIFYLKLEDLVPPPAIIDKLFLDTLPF
# Sequence of Nuclear respiratory factor 1 (Homo sapiens) (Q16656 whole entry, looked up, the tested form may be a part): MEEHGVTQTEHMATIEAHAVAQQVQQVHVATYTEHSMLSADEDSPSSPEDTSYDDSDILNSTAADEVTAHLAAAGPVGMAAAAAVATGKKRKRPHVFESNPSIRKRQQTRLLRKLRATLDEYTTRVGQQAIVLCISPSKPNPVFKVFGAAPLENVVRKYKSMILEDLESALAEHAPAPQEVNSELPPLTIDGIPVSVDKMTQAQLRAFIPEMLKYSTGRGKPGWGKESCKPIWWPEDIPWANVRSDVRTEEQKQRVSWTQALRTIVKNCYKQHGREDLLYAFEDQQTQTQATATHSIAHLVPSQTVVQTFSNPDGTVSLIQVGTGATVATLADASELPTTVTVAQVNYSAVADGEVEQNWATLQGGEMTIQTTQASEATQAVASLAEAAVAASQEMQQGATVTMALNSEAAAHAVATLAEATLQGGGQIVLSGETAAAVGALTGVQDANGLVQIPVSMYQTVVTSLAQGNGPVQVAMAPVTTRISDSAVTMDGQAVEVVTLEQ
# Sequence of Hepatocyte nuclear factor 4-alpha (Homo sapiens) (P41235 whole entry, looked up, the tested form may be a part): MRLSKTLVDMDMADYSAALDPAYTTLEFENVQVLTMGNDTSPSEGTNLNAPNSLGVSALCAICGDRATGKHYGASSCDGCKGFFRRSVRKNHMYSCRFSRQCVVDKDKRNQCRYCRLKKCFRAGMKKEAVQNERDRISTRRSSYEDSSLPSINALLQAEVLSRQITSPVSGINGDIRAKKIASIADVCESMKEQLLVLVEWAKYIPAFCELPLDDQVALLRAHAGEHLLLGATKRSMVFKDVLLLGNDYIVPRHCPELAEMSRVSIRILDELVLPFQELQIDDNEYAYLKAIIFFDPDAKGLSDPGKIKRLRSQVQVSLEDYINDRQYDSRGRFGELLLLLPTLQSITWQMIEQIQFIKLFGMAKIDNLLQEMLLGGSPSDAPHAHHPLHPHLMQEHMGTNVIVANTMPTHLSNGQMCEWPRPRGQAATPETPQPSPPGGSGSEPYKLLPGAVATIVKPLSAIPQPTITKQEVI
compound,measurement,setting,value
CN(C)c1ccc(N=O)cc1,outcome,[1],inactive
same,outcome,[2],inactive
same,outcome,[3],inactive
same,outcome,[4],inactive
same,outcome,[5],inactive
same,outcome,[6],inactive
same,outcome,[7],inactive
same,outcome,[8],inactive
same,AC50,[9],6.42 µM (active)
NC(=O)CCl,outcome,[1],inactive
same,outcome,[2],inactive
same,outcome,[3],inactive
same,outcome,[4],inactive
same,outcome,[5],inactive
same,outcome,[10],inactive
same,outcome,[6],inactive
same,outcome,[7],inactive
same,outcome,[8],inactive
same,outcome,[9],inactive
O=C/C(Cl)=C(/Cl)C(=O)O,outcome,[1],inactive
same,outcome,[2],inactive
same,outcome,[3],inactive
same,outcome,[4],inactive
same,outcome,[5],inactive
same,outcome,[10],inactive
same,outcome,[6],inactive
same,outcome,[7],inactive
same,outcome,[8],inactive
same,AC50,[9],35.2 µM (active)
ClCc1ccccc1CCl,outcome,[1],inactive
same,outcome,[2],inactive
same,outcome,[3],inactive
same,outcome,[4],inactive
same,outcome,[5],inactive
same,outcome,[6],inactive
same,outcome,[7],inactive
same,AC50,[8],33.4 µM (active)
same,AC50,[9],25.1 µM (active)
CCOc1cc(C=O)ccc1O,outcome,[1],inactive
same,outcome,[2],inactive
same,outcome,[3],inactive
same,outcome,[4],inactive
same,outcome,[10],inactive
same,outcome,[6],inactive
same,outcome,[7],inactive
same,outcome,[8],inactive
same,outcome,[9],inactive
CCOC(=O)OC1=C(c2cc(C)ccc2C)C(=O)NC12CCC(OC)CC2 (stereo unspecified),outcome,[1],inactive
same,outcome,[2],inactive
same,outcome,[3],inactive
same,outcome,[4],inactive
same,outcome,[5],inactive
same,outcome,[10],inactive
same,outcome,[6],inactive
same,outcome,[7],inactive
same,outcome,[8],inactive
Nc1ccc(Br)cc1,outcome,[1],inactive
same,outcome,[2],inactive
same,outcome,[3],inactive
same,outcome,[4],inactive
same,outcome,[5],inactive
same,outcome,[10],inactive
same,outcome,[6],inactive
same,outcome,[7],inactive
same,outcome,[8],inactive
same,outcome,[9],inactive
Cc1ccc2nc3sc(=O)sc3nc2c1,outcome,[1],inactive
same,AC50,[2],6.47 µM (active)
same,outcome,[3],inactive
same,outcome,[4],inactive
same,outcome,[5],inactive
same,AC50,[10],25 µM (active)
same,AC50,[6],12.2 µM (active)
same,outcome,[7],inactive
same,AC50,[8],6.38 µM (active)
same,outcome,[9],inactive
C=CCc1ccccc1O,outcome,[1],inactive
same,outcome,[2],inactive
same,outcome,[3],inactive
same,outcome,[4],inactive
same,outcome,[10],inactive
same,outcome,[6],inactive
same,outcome,[7],inactive
same,outcome,[8],inactive
O=C(Nc1ccc(Br)cc1)c1cc(Br)cc(Br)c1O,outcome,[1],inactive
same,outcome,[2],inactive
same,outcome,[3],inactive
same,outcome,[4],inactive
same,outcome,[5],inactive
same,outcome,[10],inactive
same,outcome,[6],inactive
same,AC50,[7],2.27 µM (active)
same,outcome,[8],inactive
same,outcome,[9],inactive
Cc1cc(C(C)(C)c2ccc(O)c(C)c2)ccc1O,outcome,[1],inactive
same,outcome,[2],inactive
same,outcome,[3],inactive
same,outcome,[4],inactive
same,AC50,[5],69.3 µM (active)
same,AC50,[10],89.7 µM (active)
same,outcome,[6],inactive
same,outcome,[7],inactive
same,outcome,[8],inactive
Cc1ccc(CCl)cc1,outcome,[1],inactive
same,outcome,[2],inactive
same,outcome,[3],inactive
same,outcome,[4],inactive
same,outcome,[10],inactive
same,outcome,[6],inactive
same,outcome,[7],inactive
same,outcome,[8],inactive
same,outcome,[9],inactive
OC[P+](CO)(CO)CO,outcome,[1],inactive
same,outcome,[2],inactive
same,outcome,[3],inactive
same,outcome,[4],inactive
same,outcome,[5],inactive
same,outcome,[10],inactive
same,outcome,[6],inactive
same,outcome,[7],inactive
same,outcome,[8],inactive
O=C(O)COc1ccc(Cl)cc1,outcome,[1],inactive
same,outcome,[2],inactive
same,outcome,[3],inactive
same,outcome,[4],inactive
same,outcome,[10],inactive
same,outcome,[6],inactive
same,outcome,[7],inactive
same,outcome,[9],inactive
O=[N+]([O-])c1ccc(Nc2ccccc2)cc1,outcome,[1],inactive
same,outcome,[2],inactive
same,outcome,[3],inactive
same,outcome,[5],inactive
same,outcome,[6],inactive
same,outcome,[7],inactive
same,outcome,[8],inactive
same,outcome,[9],inactive
C[C@@H]1O[C@@H](O[C@H]2C[C@@H](O)[C@]3(CO)[C@H]4[C@H](O)C[C@]5(C)[C@@H](C6=CC(=O)OC6)CC[C@]5(O)[C@@H]4CC[C@]3(O)C2)[C@H](O)[C@H](O)[C@H]1O,outcome,[1],inactive
same,outcome,[2],inactive
same,outcome,[3],inactive
same,outcome,[5],inactive
same,AC50,[10],0.328 µM (active)
same,outcome,[6],inactive
same,AC50,[7],0.645 µM (active)
same,outcome,[8],inactive
CN(C)CCN(C)C,outcome,[1],inactive
same,outcome,[2],inactive
same,outcome,[4],inactive
same,outcome,[5],inactive
same,outcome,[10],inactive
same,outcome,[6],inactive
same,outcome,[7],inactive
same,outcome,[8],inactive
same,outcome,[9],inactive
O=NN1CCCCCCC1,outcome,[1],inactive
same,outcome,[2],inactive
same,outcome,[3],inactive
same,outcome,[4],inactive
same,outcome,[6],inactive
same,outcome,[7],inactive
same,outcome,[8],inactive
same,outcome,[9],inactive
N#CCC#N,outcome,[1],inactive
same,outcome,[2],inactive
same,outcome,[3],inactive
same,outcome,[5],inactive
same,outcome,[10],inactive
same,outcome,[6],inactive
same,outcome,[7],inactive
same,outcome,[8],inactive
same,outcome,[9],inactive
NNCCO,outcome,[1],inactive
same,outcome,[2],inactive
same,outcome,[10],inactive
same,outcome,[6],inactive
same,outcome,[7],inactive
same,outcome,[8],inactive
CCCCOC(C)=O,outcome,[1],inactive
same,outcome,[2],inactive
same,outcome,[3],inactive
same,outcome,[4],inactive
same,outcome,[6],inactive
same,outcome,[7],inactive
same,outcome,[9],inactive
CCCCCCCCCCCCBr,outcome,[1],inactive
same,outcome,[2],inactive
same,outcome,[3],inactive
same,outcome,[10],inactive
same,outcome,[6],inactive
same,outcome,[7],inactive
same,outcome,[8],inactive
same,outcome,[9],inactive
C[N+](C)(C)Cc1ccccc1,outcome,[1],inactive
same,outcome,[2],inactive
same,outcome,[4],inactive
same,outcome,[10],inactive
same,outcome,[6],inactive
same,outcome,[7],inactive
C=C(C)C(=O)OCCCCOC(=O)C(=C)C,outcome,[1],inactive
same,outcome,[2],inactive
same,outcome,[4],inactive
same,outcome,[5],inactive
same,outcome,[10],inactive
same,outcome,[6],inactive
same,outcome,[7],inactive
same,outcome,[8],inactive
NC(=O)c1ccc(N)nc1,outcome,[1],inactive
same,outcome,[2],inactive
same,outcome,[10],inactive
same,outcome,[6],inactive
same,outcome,[7],inactive
same,outcome,[8],inactive
same,outcome,[9],inactive
Clc1cccc(Cl)c1Cl,outcome,[1],inactive
same,outcome,[2],inactive
same,outcome,[3],inactive
same,outcome,[6],inactive
same,outcome,[7],inactive
same,outcome,[8],inactive
same,outcome,[9],inactive
N#Cc1ccccc1N,outcome,[1],inactive
same,outcome,[2],inactive
same,outcome,[4],inactive
same,outcome,[10],inactive
same,outcome,[6],inactive
same,outcome,[7],inactive
same,outcome,[8],inactive
same,outcome,[9],inactive
CC(C)[N+](=O)[O-],outcome,[1],inactive
same,outcome,[2],inactive
same,outcome,[3],inactive
same,outcome,[4],inactive
same,outcome,[6],inactive
same,outcome,[7],inactive
same,outcome,[8],inactive
same,outcome,[9],inactive
